# Data reported in PubChem BioAssay (NCATS).
# Values joined by “and” are separate entries in the source; they are usually repeats but may differ in a detail not shown here. Equal entries are not always repeated. Records with an inconclusive call do not appear. Active and inactive are the calls of the source. Calls come from the whole dose curve; as a rule, active = well fitted inhibition curve with a large enough effect; inconclusive = small, poorly fitted or top-dose-only effect; inactive = flat fitted curve, though single readings scatter.
# System: PC26
# Test: qHTS profiling for inhibitors of Plasmodium falciparum proliferation (AID 504749);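 note: 0% = DMSO vehicle and full inhibition = artemisinin control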
# Settings: P. falciparum in erythrocytes, SYBR Green DNA, 72 h; series mostly up to 28.7 µM; activity, negative = inhibition: at the top concentration
# Method in brief: (§1)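 P. falciparum-infected erythrocytes (0.3% parasitemia, 2.5% hematocrit) incubated with compound 72 h at 37 C, 5% CO2. Parasite DNA detected by SYBR Green after lysis, overnight at room temperature; normalised to 0.29 uM artemisinin and DMSO.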
# Note: nearly all actives have a fitted effect of over 60% in size.
row,Structure (SMILES),"activity, negative = inhibition"
1,c1ccc2c(c1)sc1ccccc12,-5.45% (inactive)
2,CN1CCC(O)(c2ccc(F)cc2)C(C(=O)c2ccc(F)cc2)C1 (stereo not given),2.3% (inactive)
3,C[C@]12CCC(=O)C=C1CC[C@@H]1[C@@H]2CC[C@]2(C)C(=O)CC[C@@H]12,-0.658% (inactive)
4,NCCc1ccc(O)cc1,-2.24% (inactive)
5,CN1C(=O)CCS(=O)(=O)C1c1ccc(Cl)cc1 (stereo not given),-6.28% (inactive)
6,CNC(C)(C)Cc1ccccc1,3.41% [at 12.8 µM] (inactive)
7,Cc1ncsc1CCCl,-3.8% (inactive)
8,COc1c2c(cc3c1OCO3)CCN(C)C2,4.63% [at 12.8 µM] (inactive)

# System: PC49
# Test: as above
# Settings: P. falciparum in erythrocytes, SYBR Green DNA, 72 h; series mostly up to 28.7 µM; activity, negative = inhibition: at the top concentration
# Method in brief: as §1
row,Structure (SMILES),"activity, negative = inhibition"
1,c1ccc2c(c1)sc1ccccc12,29.5% (inactive)
2,CN1CCC(O)(c2ccc(F)cc2)C(C(=O)c2ccc(F)cc2)C1 (stereo not given),3.49% (inactive)
3,C[C@]12CCC(=O)C=C1CC[C@@H]1[C@@H]2CC[C@]2(C)C(=O)CC[C@@H]12,7.1% (inactive)
4,NCCc1ccc(O)cc1,6.63% (inactive)
5,CN1C(=O)CCS(=O)(=O)C1c1ccc(Cl)cc1 (stereo not given),10.2% (inactive)
6,CNC(C)(C)Cc1ccccc1,10.9% [at 12.8 µM] (inactive)
7,Cc1ncsc1CCCl,2.02% (inactive)
8,COc1c2c(cc3c1OCO3)CCN(C)C2,0.552% [at 12.8 µM] (inactive)

# System: SC27B
# Test: as above
# Settings: P. falciparum in erythrocytes, SYBR Green DNA, 72 h; series mostly up to 28.7 µM; activity, negative = inhibition: at the top concentration
# Method in brief: as §1
row,Structure (SMILES),"activity, negative = inhibition"
1,c1ccc2c(c1)sc1ccccc12,0.16% (inactive)
2,CN1CCC(O)(c2ccc(F)cc2)C(C(=O)c2ccc(F)cc2)C1 (stereo not given),-1.27% (inactive)
3,C[C@]12CCC(=O)C=C1CC[C@@H]1[C@@H]2CC[C@]2(C)C(=O)CC[C@@H]12,-14.4% (inactive)
4,NCCc1ccc(O)cc1,2.96% (inactive)
5,CN1C(=O)CCS(=O)(=O)C1c1ccc(Cl)cc1 (stereo not given),8.99% (inactive)
6,CNC(C)(C)Cc1ccccc1,-7.02% [at 12.8 µM] (inactive)
7,Cc1ncsc1CCCl,1.87% (inactive)
8,COc1c2c(cc3c1OCO3)CCN(C)C2,-4.24% [at 12.8 µM] (inactive)

# System: TAB109
# Test: as above
# Settings: P. falciparum in erythrocytes, SYBR Green DNA, 72 h; series mostly up to 28.7 µM; activity, negative = inhibition: at the top concentration
# Method in brief: as §1
row,Structure (SMILES),"activity, negative = inhibition"
1,c1ccc2c(c1)sc1ccccc12,-3.1% (inactive)
2,CN1CCC(O)(c2ccc(F)cc2)C(C(=O)c2ccc(F)cc2)C1 (stereo not given),-6.64% (inactive)
3,C[C@]12CCC(=O)C=C1CC[C@@H]1[C@@H]2CC[C@]2(C)C(=O)CC[C@@H]12,-2.34% (inactive)
4,NCCc1ccc(O)cc1,3.99% (inactive)
5,CN1C(=O)CCS(=O)(=O)C1c1ccc(Cl)cc1 (stereo not given),1.94% (inactive)
6,CNC(C)(C)Cc1ccccc1,5.68% [at 12.8 µM] (inactive)
7,Cc1ncsc1CCCl,7.32% (inactive)
8,COc1c2c(cc3c1OCO3)CCN(C)C2,-5.01% [at 12.8 µM] (inactive)

# System: TAB113
# Test: as above
# Settings: P. falciparum in erythrocytes, SYBR Green DNA, 72 h; series mostly up to 28.7 µM; activity, negative = inhibition: at the top concentration
# Method in brief: as §1
row,Structure (SMILES),"activity, negative = inhibition"
1,c1ccc2c(c1)sc1ccccc12,4.88% (inactive)
2,CN1CCC(O)(c2ccc(F)cc2)C(C(=O)c2ccc(F)cc2)C1 (stereo not given),-3.07% (inactive)
3,C[C@]12CCC(=O)C=C1CC[C@@H]1[C@@H]2CC[C@]2(C)C(=O)CC[C@@H]12,1.05% (inactive)
4,NCCc1ccc(O)cc1,6.45% (inactive)
5,CN1C(=O)CCS(=O)(=O)C1c1ccc(Cl)cc1 (stereo not given),15.6% (inactive)
6,CNC(C)(C)Cc1ccccc1,4.41% [at 12.8 µM] (inactive)
7,Cc1ncsc1CCCl,22.2% (inactive)
8,COc1c2c(cc3c1OCO3)CCN(C)C2,-6.61% [at 12.8 µM] (inactive)

# System: TAB165
# Test: as above
# Settings: P. falciparum in erythrocytes, SYBR Green DNA, 72 h; series mostly up to 28.7 µM; activity, negative = inhibition: at the top concentration
# Method in brief: as §1
row,Structure (SMILES),"activity, negative = inhibition"
1,c1ccc2c(c1)sc1ccccc12,3.72% (inactive)
2,CN1CCC(O)(c2ccc(F)cc2)C(C(=O)c2ccc(F)cc2)C1 (stereo not given),-7.59% (inactive)
3,C[C@]12CCC(=O)C=C1CC[C@@H]1[C@@H]2CC[C@]2(C)C(=O)CC[C@@H]12,-11.5% (inactive)
4,NCCc1ccc(O)cc1,0.773% (inactive)
5,CN1C(=O)CCS(=O)(=O)C1c1ccc(Cl)cc1 (stereo not given),-1.74% (inactive)
6,CNC(C)(C)Cc1ccccc1,0.0219% [at 12.8 µM] (inactive)
7,Cc1ncsc1CCCl,4.15% (inactive)
8,COc1c2c(cc3c1OCO3)CCN(C)C2,2.88% [at 12.8 µM] (inactive)

# System: W2
# Test: as above
# Settings: P. falciparum in erythrocytes, SYBR Green DNA, 72 h; series mostly up to 28.7 µM; activity, negative = inhibition: at the top concentration
# Method in brief: as §1
row,Structure (SMILES),"activity, negative = inhibition"
1,c1ccc2c(c1)sc1ccccc12,14.3% (inactive)
2,C[C@]12CCC(=O)C=C1CC[C@@H]1[C@@H]2CC[C@]2(C)C(=O)CC[C@@H]12,-24.8% (inactive)
3,NCCc1ccc(O)cc1,1.35% (inactive)
4,CNC(C)(C)Cc1ccccc1,5.42% [at 12.8 µM] (inactive)
5,Cc1ncsc1CCCl,8.68% (inactive)

# System: CRL-7250
# Test: Cytotoxic Profiling of Annotated Libraries Using Quantitative High-Throughput Screening (AID 1296008); note: potency is the fitted concentration of half-maximal effect; for max response: % is set by controls: 0 for no effect and ±100 for the full control effect
# Settings: Five cell lines viability, CellTiter-Glo ATP luminescence, 48-72 h; max response: hits give low values
# Method in brief: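 Cells exposed to compounds for 48 or 72 hr at 37 degrees Celsius. Viability read as ATP-coupled luminescence with CellTiter-Glo after 10 min at room temperature.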
Structure (SMILES),max response,outcome,Potency
COP(=S)(OC)Oc1cc(Cl)c(Cl)cc1Cl,-8.37% (inactive),,
CC(Cc1ccccc1)NCCn1cnc2c1c(=O)n(C)c(=O)n2C (stereo not given),2.38% (inactive),,
CCc1cc2c(s1)-n1c(C)nnc1CN=C2c1ccccc1Cl,,inactive,
CCN[C@H](C)Cc1cccc(C(F)(F)F)c1,-0.312% (inactive),,
Nc1ccccc1,-1.03% (inactive),,
c1ccc2c(c1)sc1ccccc12,2.83% (inactive),,
COc1ccc2c3c1O[C@H]1[C@H](O)CC[C@H]4[C@@H](C2)N(C)CC[C@@]341,,inactive,
C[C@]12CC[C@H]3[C@@H](CCC4=CC(=O)CC[C@@H]43)[C@@H]1CC[C@@H]2OC(=O)CCC1CCCCC1,,inactive,
O=C1OC(CCN2CCCCC2)OC1(c1ccccc1)c1ccccc1 (stereo not given),-20% (inactive),,
CN1CCC(O)(c2ccc(F)cc2)C(C(=O)c2ccc(F)cc2)C1 (stereo not given),-1.09% (inactive),,
C#C[C@]1(O)CC[C@H]2[C@@H]3CCC4=CC(=O)CC[C@]4(C)[C@H]3CC[C@@]21C,-4.49% (inactive),,
C[C@]12CCC(=O)C=C1CC[C@@H]1[C@@H]2CC[C@]2(C)C(=O)CC[C@@H]12,-5.91% (inactive),,
NCCc1ccc(O)cc1,-9.28% (inactive),,
C[C@]12CCC(=O)C=C1CC[C@@H]1[C@@H]2CC[C@@]2(C)[C@H]1CC[C@]2(C)O,2.75% (inactive),,
CN1C(=O)CCS(=O)(=O)C1c1ccc(Cl)cc1 (stereo not given),-0.906% (inactive) and -1.81% (inactive),,
O=C(CCCN1CCC2(CC1)C(=O)NCN2c1ccccc1)c1ccc(F)cc1,-1.53% (inactive),,

Structure (SMILES),max response,outcome,Potency
C[C@]12Cc3cn[nH]c3C[C@@H]1CC[C@@H]1[C@@H]2CC[C@@]2(C)[C@H]1CC[C@]2(C)O,0.607% (inactive),,
CCCN(CCC)C(=O)Cc1c(-c2ccc(Cl)cc2)nc2ccc(Cl)cn12,0.585% (inactive),,
COc1cccc2c1C(=O)c1c(O)c3c(c(O)c1C2=O)C[C@@](O)(C(=O)CO)CC3OC1CC(N2CCOC(OC)C2)C(O)C(C)O1 (stereo not given in full),,,0.0168 µM (active)
ClCCN1CCCC1,-0.393% (inactive),,
CN1CC[C@]23c4c5ccc(O)c4O[C@H]2[C@@H](O)C=C[C@H]3[C@H]1C5,-11.3% (inactive),,
COc1cc(CC(C)N)cc(OC)c1OC (stereo not given),-18.9% (inactive),,
C=CCC1([C@H](C)CCC)C(=O)NC(=O)NC1=O,1.74% (inactive),,
COc1cc(CCN)cc(OC)c1OC,-14.6% (inactive),,
CNC(C)(C)Cc1ccccc1,-3% (inactive),,
COC(=O)[C@@H](N)CCCN/C(N)=N/[N+](=O)[O-],,inactive,
O=c1[nH]c2ccccc2n1C1CCNCC1,,inactive,
Cc1ncsc1CCCl,3.36% (inactive),,
CC(C(=O)c1ccccc1)N(C)C (stereo not given),3.38% (inactive),,
CC(C)C[C@H](CN)CC(=O)O,-0.456% (inactive),,
COc1c2c(cc3c1OCO3)CCN(C)C2,-2.93% (inactive),,
CCN(CCO)CCn1c(Cc2ccccc2)nc2c1c(=O)n(C)c(=O)n2C,-2.16% (inactive),,
